# Test results: PubChem BioAssay
# Active and inactive are the calls of the source. No rule for the calls is given here.
# Target: Pantothenate synthetase (Mycobacterium tuberculosis (strain ATCC 25618 / H37Rv)) (UniProt P9WIL5)
# Experiment: Recombinant Mtb pantothenate synthetase (PanC) inhibitors, coupled enzyme, confirmatory (AID 375);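 also: 0% = full reaction with vehicle and 100% = no enzyme background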
# Settings: coupled enzyme assay; at 10 µM, active compounds read high
# Chain of Pantothenate synthetase (Mycobacterium tuberculosis (strain ATCC 25618 / H37Rv)) (P9WIL5 whole entry, looked up): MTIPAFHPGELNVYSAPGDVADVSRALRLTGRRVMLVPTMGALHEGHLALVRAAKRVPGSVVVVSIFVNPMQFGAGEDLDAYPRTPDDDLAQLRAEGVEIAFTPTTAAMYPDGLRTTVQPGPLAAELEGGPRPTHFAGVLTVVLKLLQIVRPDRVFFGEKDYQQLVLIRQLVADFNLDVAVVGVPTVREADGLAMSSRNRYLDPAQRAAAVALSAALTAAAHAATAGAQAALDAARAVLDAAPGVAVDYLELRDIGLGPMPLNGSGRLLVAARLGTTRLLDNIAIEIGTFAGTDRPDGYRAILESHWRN
row,Compound,inhibition
1,CNC(=O)CN(C#N)c1nc(N(C)C)nc(N(C)C)n1,0% (inactive)
2,COC(=O)c1sccc1NC(=O)c1csc(C)c1,6% (inactive)
3,CC1=C(C)CC2C(=O)N(c3cccc4ccccc34)C(=O)C2C1 (stereo not given),0% (inactive)
4,CC(C(=O)NC1CCCCCC1)N(c1ccccc1)S(C)(=O)=O (stereo not given),0% (inactive)
5,COc1ccc(CN(CCN(C)C)c2ccccn2)cc1,4% (inactive)
6,O=C1[C@@H]2C(c3ccccc3Cl)=NO[C@@H]2C(=O)N1Cc1ccccc1,0% (inactive)
7,O=C(CSc1nc2ncccc2[nH]1)Nc1ccc2c(c1)OCCO2,0% (inactive)
8,OCC#CCSc1nnc(-c2ccccc2Br)o1,0% (inactive)
9,O=c1oc2ccccc2c2c1ncn2-c1ccccc1,0% (inactive)
10,Cn1c(=O)c2c(nc(NCC3CCCO3)n2C)n(C)c1=O (stereo not given),0% (inactive)
11,Nc1nc(N)nc(-c2ccccc2)n1,0% (inactive)
12,COc1ccccc1NS(=O)(=O)c1ccc(NC(=O)c2nc3ncccn3n2)cc1,0% (inactive)
13,COc1ccc(-n2c(Cc3cccn3C)nnc2SCC(=O)Nc2cccc(OC)c2)cc1,2% (inactive)
14,CCSc1nnc(NC(=O)CSc2nnc(Cc3cccn3C)n2-c2ccc(C)cc2)s1,5% (inactive)
15,Cc1cc2cc(CN(CCCN3CCOCC3)C(=O)NC3CCCCC3)c(=O)[nH]c2cc1C,2% (inactive)
16,COc1ccc(NC(=O)CSc2c(C)nn(-c3nnc(C)c(=O)[nH]3)c2C)cc1,0% (inactive)
17,COc1cccc(Cn2c(Oc3ccccc3)nc3c2c(=O)n(C)c(=O)n3C)c1,0% (inactive)
18,O=C(Nc1nc(-c2ccncc2)cs1)C1COc2ccccc2O1 (stereo not given),0% (inactive)
19,CCc1cccc(NC(=O)CCc2nc(-c3cccs3)no2)c1,0% (inactive)
20,CN(C)c1ccc(C2C3=C(CCCC3=O)OC3=C2C(=O)CCC3)cc1,0% (inactive)

row,Compound,inhibition
1,CCOc1ccccc1NS(=O)(=O)c1c(C)noc1C,0% (inactive)
2,CCOc1cc(C2Nc3ccccc3C(=O)N2c2ccccc2OC)ccc1O (stereo not given),0% (inactive)
3,O=S(=O)(c1cccs1)N1CCN(C/C=C/c2ccccc2)CC1,0% (inactive)
4,N#Cc1c(N2CCCC2)nc(N)c2c(N)nc(N3CCCC3)cc12,0% (inactive)
5,COCCNC(=O)C(C)OC(=O)c1nsc(Cl)c1Cl (stereo not given),0% (inactive)
6,Cc1ccc(CN2C(=O)CCC2C(=O)NC2CCCC2)cc1 (stereo not given),0% (inactive)
7,Cc1oc2cc3c(C(=O)OCCN(C)C)c(C)oc3cc2c1C(=O)OCCN(C)C,0% (inactive)
8,O=C(Nc1nc(-c2ccccc2)cs1)C1CCCO1 (stereo not given),3% (inactive)
9,CCOc1cccc(-c2nnc3n2N=C(c2cc(OC)ccc2OC)CS3)c1,8% (inactive)
10,CC1(C)CC(=O)C=C(NCc2ccncc2)C1,0% (inactive)
11,CC(C)CC(c1nnnn1CC1CCCO1)N1CCN(Cc2ccc3c(c2)OCO3)CC1 (stereo not given),0% (inactive)
12,Cc1ncc([N+](=O)[O-])n1CCO,1% (inactive)
13,CC1=C(C)C(=O)NC(Nc2nc(C)c3cc(C)cc(C)c3n2)N1 (stereo not given),0% (inactive)
14,CC(=O)n1cc(-c2ccncc2)c2ccccc21,0% (inactive)
15,CC(C)(C)NC[C@H](O)COc1nsnc1N1CCOCC1,2% (inactive)
16,CC(CN1CCOCC1)(NS(=O)(=O)c1ccccc1)c1ccccc1 (stereo not given),1% (inactive)
17,COc1nc(N2CCOCC2)nc(-n2cccc2)n1,2% (inactive)
18,CC1(C)O[C@@H]2C[C@H]3[C@@H]4C[C@H](F)C5=CC(=O)CC[C@]5(C)[C@H]4[C@@H](O)C[C@]3(C)[C@]2(C(=O)CO)O1,7% (inactive)
19,COC(=O)c1[nH]c2ccc(C)cc2c1NC(=O)CN1CCCC(C)(C)C1,0% (inactive)
20,C=CCn1c(SCC(=O)NCC2CCCO2)nnc1C1CCCCC1 (stereo not given),8% (inactive)
